Read-out in experiment [1]: Transforming growth factor beta 1 (TGFb1), TGFB1 (gene 7040)
In words: BSK_KF3CT_TGFb1: BioMAP Diversity Plus: KF3CT Assay for Transforming growth factor beta 1 (TGFb1) Biomarker Activity (AID 2283072). The settings on record: primary human keratinocytes with fibroblasts; actives raise or lower the signal. An outline of the steps: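 ELISA quantifies TGF-b1 at 24 h post-dose in a primary human skin co-culture of keratinocytes and fibroblasts, with gain or loss judged against DMSO. Parallel SRB total-protein staining flags overt cytotoxicity.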

Read-out in experiment [2]: C-C motif chemokine 2 (Homo sapiens) (UniProt P13500)
The experiment can be described thus: BSK_KF3CT_MCP1: BioMAP Diversity Plus: KF3CT Assay for Monocyte Chemoattractant Protein 1 (MCP1/CCL2) Biomarker Activity (AID 2283073). As to conditions: primary human keratinocytes with fibroblasts; actives raise or lower the signal. An outline of the steps: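 Human keratinocyte plus foreskin fibroblast primary co-culture exposed to chemical for 24 h. MCP-1 levels measured by ELISA. Bidirectional curve fitting relative to DMSO negative control as baseline.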

Read-out in experiment [3]: Matrix Metallopeptidase 9 (MMP9), MMP9 (gene 4318)
The experiment can be described thus: BSK_KF3CT_MMP9: BioMAP Diversity Plus: KF3CT Assay for Matrix Metallopeptidase 9 (MMP9) Biomarker Activity (AID 2283074).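 On AC50: MMP9 protein level quantified by ELISA in the co-culture.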 The settings on record: primary human keratinocytes with fibroblasts; actives raise or lower the signal. Summed up: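 ELISA read-out of MMP-9 at 24 h post-dosing in a co-culture of human skin keratinocytes and foreskin fibroblasts. Gain or loss of signal was fitted in both directions against DMSO.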

Read-out in experiment [4]: urokinase plasminogen activator (uPA), PLAU (gene 5328)
The experiment can be described thus: BSK_KF3CT_uPA: BioMAP Diversity Plus: KF3CT Assay for urokinase plasminogen activator (uPA) Biomarker Activity (AID 2283075). As to conditions: primary human keratinocytes with fibroblasts; actives raise or lower the signal. Summed up: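 Skin co-culture (keratinocytes + foreskin fibroblasts), human primary; 24 h post-dose; uPA by ELISA; gain/loss fit vs DMSO baseline.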

Read-out in experiment [5]: CD40, CD40 (gene 958)
The experiment can be described thus: BSK_LPS_CD40: BioMAP Diversity Plus: LPS Assay for CD40 Biomarker Activity (AID 2283076). The settings on record: primary human HUVEC with PBMC; actives raise or lower the signal. An outline of the steps: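 Primary human umbilical vein endothelial cells co-cultured with peripheral blood mononuclear cells, LPS-stimulated, were dosed with chemical and read 24 h later. CD40 levels were measured by ELISA and fitted bidirectionally against DMSO as negative control and baseline.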

Read-out in experiment [6]: E-selectin (Homo sapiens) (UniProt P16581)
The experiment can be described thus: BSK_LPS_Eselectin: BioMAP Diversity Plus: LPS Assay for Eselectin Biomarker Activity (AID 2283077). As to conditions: primary human HUVEC with PBMC; actives raise or lower the signal. An outline of the steps: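 Human umbilical vein endothelial cells co-cultured with peripheral blood mononuclear cells under LPS stimulation; E-selectin measured by ELISA 24 h after chemical dosing. Activity fitted bidirectionally against DMSO as negative control and baseline.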

Read-out in experiment [7]: Interleukin-8 (IL8), CXCL8 (gene 3576)
In words: BSK_LPS_IL8: BioMAP Diversity Plus: LPS Assay for Interleukin-8 (IL8) Biomarker Activity (AID 2283078). The settings on record: primary human HUVEC with PBMC; actives raise or lower the signal. Summed up:
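Human umbilical vein endothelial cells co-cultured with PBMC were stimulated with LPS; IL-8 levels were measured by ELISA 24 h after chemical dosing. Activity was fitted bidirectionally against DMSO as negative control and baseline.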

A short description of experiment [8]: BSK_LPS_SRB: Viability Assessment in the BioMAP Diversity Plus: LPS Assay (AID 2283079).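 Further: total protein by sulforhodamine B absorbance as a cytotoxicity measure; measured one day after compound addition.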 The settings on record: primary human HUVEC with PBMC. An outline of the steps:
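Human umbilical vein endothelial cells co-cultured with PBMC (LPS system) were dosed for 24 h. Total protein was stained with 0.1% sulforhodamine B after 10% TCA fixation, read at 560 nm, and fitted bidirectionally against DMSO baseline.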

Read-out in experiment [9]: Interleukin-1 alpha (IL1a), IL1A (gene 3552)
In words: BSK_LPS_IL1a: BioMAP Diversity Plus: LPS Assay for Interleukin-1 alpha (IL1a) Biomarker Activity (AID 2283080). As to conditions: primary human HUVEC with PBMC; actives raise or lower the signal. Summed up:
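Human umbilical vein endothelial cells co-cultured with peripheral blood mononuclear cells were LPS-stimulated and exposed to test chemicals for 24 h. IL-1 alpha was quantified by ELISA, with bidirectional curve fitting against DMSO as the negative control and baseline.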

Read-out in experiment [10]: Monocyte Chemoattractant Protein-1 (MCP1), CCL2 (gene 6347)
The experiment can be described thus: BSK_LPS_MCP1: BioMAP Diversity Plus: LPS Assay for Monocyte Chemoattractant Protein-1 (MCP1) Biomarker Activity (AID 2283081). As to conditions: primary human HUVEC with PBMC; actives raise or lower the signal. An outline of the steps: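 HUVEC plus PBMC co-culture (human primary cells, LPS system) exposed to test chemical for 24 h; MCP-1 measured by ELISA. Bidirectional curve fitting against DMSO baseline; parallel SRB total-protein staining flags overt cytotoxicity.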

Experiment [11] is described as follows: BSK_LPS_PGE2: BioMAP Diversity Plus: LPS Assay for Prostaglandin E2 (PGE2) Biomarker Activity (AID 2283082). As to conditions: primary human HUVEC with PBMC; actives raise or lower the signal. Summed up: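 PGE2 release measured by ELISA in an LPS-activated co-culture of human umbilical vein endothelial cells and peripheral blood mononuclear cells, read at 24 h post-dosing. DMSO served as baseline for bidirectional curve fitting.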

Read-out in experiment [12]: Macrophage colony-stimulating factor (MCSF), CSF1 (gene 1435)
In words: BSK_LPS_MCSF: BioMAP Diversity Plus: LPS Assay for Macrophage colony-stimulating factor (MCSF) Biomarker Activity (AID 2283083). The settings on record: primary human HUVEC with PBMC; actives raise or lower the signal. Summed up:
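Human umbilical vein endothelial cells co-cultured with peripheral blood mononuclear cells were exposed to compound for 24 h. M-CSF levels were measured by ELISA, and bidirectional curve fitting used DMSO as the negative control and baseline.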

Read-out in experiment [13]: Tissue Factor, F3 (gene 2152)
In words: BSK_LPS_TissueFactor: BioMAP Diversity Plus: LPS Assay for Tissue Factor Biomarker Activity (AID 2283084). The settings on record: primary human HUVEC with PBMC; actives raise or lower the signal. Summed up: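 Human umbilical vein endothelial cells co-cultured with peripheral blood mononuclear cells were dosed and stimulated with LPS. Cell-surface CD142 was quantified by ELISA at 24 h. Activity was fitted bidirectionally against DMSO baseline.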

Read-out in experiment [14]: Tumor necrosis factor (Homo sapiens) (UniProt P01375)
In words: BSK_LPS_TNFa: BioMAP Diversity Plus: LPS Assay for Tumour Necrosis Factor alpha (TNFa) Biomarker Activity (AID 2283085).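 On AC50: TNFa protein level quantified by ELISA in the co-culture.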 The settings on record: primary human HUVEC with PBMC; actives raise or lower the signal. Summed up:
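TNFa was quantified by ELISA in LPS-activated co-cultures of human endothelial cells and PBMC, 24 h post-dosing. Both increases and decreases versus DMSO were fitted.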

Read-out in experiment [15]: Vascular cell adhesion molecule 1 (VCAM1), VCAM1 (gene 7412)
The experiment can be described thus: BSK_LPS_VCAM1: BioMAP Diversity Plus: LPS Assay for Vascular cell adhesion molecule 1 (VCAM1) Biomarker Activity (AID 2283086). As to conditions: primary human HUVEC with PBMC; actives raise or lower the signal. An outline of the steps: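 VCAM-1 quantified by ELISA in an LPS-activated co-culture of human endothelial cells and peripheral blood mononuclear cells, read 24 h post-treatment. Fitted in both directions versus DMSO; parallel SRB staining flags overt cytotoxicity.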

Read-out in a further experiment: CD38, CD38 (gene 952)
In words: BSK_SAg_CD38: BioMAP Diversity Plus: SAg Assay for CD38 Biomarker Activity (AID 2283087). The settings on record: primary human HUVEC with PBMC; actives raise or lower the signal. An outline of the steps: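 CD38 quantified by ELISA (fluorescence) in a superantigen-activated endothelial cell–PBMC co-culture at 24 h post-dose. Activity fitted in both directions relative to DMSO; parallel SRB and Alamar Blue cytotoxicity read-outs.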

Read-out in experiment [16]: CD40, CD40 (gene 958)
In words: BSK_SAg_CD40: BioMAP Diversity Plus: SAg Assay for CD40 Biomarker Activity (AID 2283088). The settings on record: primary human HUVEC with PBMC; actives raise or lower the signal. An outline of the steps:
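Human umbilical vein endothelial cells co-cultured with PBMC; CD40 levels measured by ELISA with fluorescence read-out 24 h after chemical dosing. Gain or loss of signal fitted bidirectionally against DMSO baseline.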

Read-out in the next experiment: CD69, CD69 (gene 969)
The experiment can be described thus: BSK_SAg_CD69: BioMAP Diversity Plus: SAg Assay for CD69 Biomarker Activity (AID 2283089). As to conditions: primary human HUVEC with PBMC; actives raise or lower the signal. Summed up: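 Primary human vascular co-culture (umbilical vein endothelium with peripheral blood mononuclear cells) exposed to test chemical for 24 h. CD69 levels quantified by fluorescence ELISA; DMSO served as negative control for bidirectional fitting.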

Read-out in experiment [17]: Monocyte Chemoattractant Protein-1 (MCP1), CCL2 (gene 6347)
In words: BSK_SAg_MCP1: BioMAP Diversity Plus: SAg Assay for Monocyte Chemoattractant Protein-1 (MCP1) Biomarker Activity (AID 2283090). The settings on record: primary human HUVEC with PBMC; actives raise or lower the signal. Summed up:
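Values derive from bidirectional fitting of ELISA-measured MCP1 against DMSO controls. Readings were taken 24 h after dosing human vascular endothelial cells co-cultured with peripheral blood mononuclear cells under superantigen stimulation.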

Read-out in experiment [18]: E-selectin (Homo sapiens) (UniProt P16581)
In words: BSK_SAg_Eselectin: BioMAP Diversity Plus: SAg Assay for Eselectin Biomarker Activity (AID 2283091). As to conditions: primary human HUVEC with PBMC; actives raise or lower the signal. An outline of the steps: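 HUVEC co-cultured with PBMC, compound dosed then read at 24 h; E-selectin measured by ELISA. Activity fitted bidirectionally against DMSO as negative control and baseline.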

The source made the active and inactive calls. How the source made its calls: active means hit-call score of the fitted dose curve at least 0.9, where 1 is the maximum; inactive means score below 0.9.

Chain of Tumor necrosis factor (Homo sapiens) (P01375 whole entry, looked up): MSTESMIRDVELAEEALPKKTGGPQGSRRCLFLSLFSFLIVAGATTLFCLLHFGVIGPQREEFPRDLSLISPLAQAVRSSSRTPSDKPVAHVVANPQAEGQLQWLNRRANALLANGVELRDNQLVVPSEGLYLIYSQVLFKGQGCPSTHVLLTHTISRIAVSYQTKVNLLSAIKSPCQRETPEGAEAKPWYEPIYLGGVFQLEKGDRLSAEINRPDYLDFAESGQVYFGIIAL
Chain of E-selectin (Homo sapiens) (P16581 whole entry, looked up): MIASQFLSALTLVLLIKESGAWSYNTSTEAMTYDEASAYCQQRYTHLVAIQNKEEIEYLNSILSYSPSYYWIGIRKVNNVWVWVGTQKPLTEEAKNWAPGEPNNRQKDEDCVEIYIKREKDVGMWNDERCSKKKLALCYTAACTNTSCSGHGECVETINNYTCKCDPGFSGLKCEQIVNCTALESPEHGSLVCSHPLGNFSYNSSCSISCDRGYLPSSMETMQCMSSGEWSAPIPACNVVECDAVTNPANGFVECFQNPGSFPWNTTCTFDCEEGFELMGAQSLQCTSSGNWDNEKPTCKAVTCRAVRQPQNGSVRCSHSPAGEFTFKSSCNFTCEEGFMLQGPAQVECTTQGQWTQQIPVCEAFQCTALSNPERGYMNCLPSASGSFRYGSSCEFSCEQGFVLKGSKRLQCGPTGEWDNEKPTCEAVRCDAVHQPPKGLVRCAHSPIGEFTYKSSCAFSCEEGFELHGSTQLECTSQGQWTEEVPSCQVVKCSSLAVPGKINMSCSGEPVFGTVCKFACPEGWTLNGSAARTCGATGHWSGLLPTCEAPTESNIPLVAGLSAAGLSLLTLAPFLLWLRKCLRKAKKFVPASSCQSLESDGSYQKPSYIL

In the case of `Cc1cnc(C2=NC(C)(C(C)C)C(=O)N2)c(C(=O)O)c1` (configuration not stated), the outcome was “inactive” in [1]; “inactive” in [2]; “inactive” in experiment [3]; “inactive” in experiment [4]; “inactive” in the experiment with CD40, CD40 (gene 958) [5]; “inactive” in [6]. Also, the outcome in experiment [7], in experiment [8], in experiment [9], in experiment [10], in experiment [11] and in experiment [12] was inactive. For the same compound, the outcome is “inactive” in experiment [13]; “inactive” in experiment [14]; “inactive” in experiment [15]; “inactive” with CD38, CD38 (gene 952); “inactive” with CD40, CD40 (gene 958) [16]; “inactive” with CD69, CD69 (gene 969). For the same compound, the outcome in [17] and in [18] was inactive.
Take `CCOC(=O)C(C)OC(=O)c1cc(Oc2ccc(C(F)(F)F)cc2Cl)ccc1[N+](=O)[O-]` (configuration not stated): the outcome in experiment [1] is “inactive”; in experiment [2] it was “inactive”; in experiment [4], “inactive”; in the experiment with CD40, CD40 (gene 958) [5], “inactive”; in experiment [6] it was “inactive”; in [7], “inactive”. The result in experiment [9], in experiment [10], in experiment [12], in experiment [13], in experiment [15] and in [17] was inactive. Further, the AC50 in experiment [3] is 5.83 µM (active); in experiment [8], 6.48 µM (active); in [11], 2.12 µM (active); in experiment [14], 3.73 µM (active); with CD40, CD40 (gene 958) [16] it was 3.97 µM (active); in [18] it was 10 µM (active).
For `CS(=O)(=O)c1ccc(C(=O)C2C(=O)CCCC2=O)c([N+](=O)[O-])c1`, the outcome is “inactive” in [1]; “inactive” in experiment [2]; “inactive” in experiment [3]; “inactive” in experiment [4]; “inactive” in the experiment with CD40, CD40 (gene 958) [5]; “inactive” in [6]. The result in experiment [7], in experiment [8], in [9], in [10], in experiment [11] and in [12] was inactive. Moreover, the outcome in experiment [13] was “inactive”; in experiment [14] it was “inactive”; in experiment [15] it was “inactive”; in the experiment with CD38, CD38 (gene 952), “inactive”; with CD40, CD40 (gene 958) [16], “inactive”; in [17] it was “inactive”. In addition, the outcome in [18] was inactive.

For the origin of these results see PubChem BioAssay (EPA / NIEHS).
